# In PubChem BioAssay (EPA / NIEHS):
# The source made the active and inactive calls. How the source made its calls: active means hit-call score of the fitted dose curve at least 0.9, where 1 is the maximum; inactive means score below 0.9.
# Key:
# [1] = ATG_GRE_CIS: Attagene CIS-FACTORIAL HepG2 Assay for human Glucocorticoid Response Elements (GRE) (AID 2282947); details: HepG2 GRE cis-reporter, Attagene multiplex mRNA; actives raise or lower the signal
# Procedure, shortened: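 Read-out: fluorescent reporter-transcript fragments separated by capillary electrophoresis after RT-PCR. Transiently transfected HepG2 cells carrying cis-element-driven reporter units were dosed for 24 h; gain or loss of signal fitted against DMSO control.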
# [2] = ATG_ISRE_CIS: Attagene CIS-FACTORIAL HepG2 Assay for human Interferon Regulatory Factor 1 (IRF1) binding to an Interferon-Stimulated Response Element (ISRE) (AID 2282948); details: HepG2 ISRE cis-reporter (Attagene), mRNA transcription readout; actives raise or lower the signal
# Procedure, shortened: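 Signal reflects induction or loss of ISRE-linked reporter mRNA in transiently transfected HepG2 cells after a 24 h treatment, detected by fluorescent RT-PCR fragments on capillary electrophoresis and normalised to DMSO.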
# [3] = ATG_M_32_CIS: Attagene CIS-FACTORIAL HepG2 Assay for M32 Transcription Factor (Internal Marker) (AID 2282949); details: HepG2 Attagene cis-factorial M32 reporter, mRNA; actives raise or lower the signal;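 further: background control marker of the multiplexed CIS panel rather than a real target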
# Procedure, shortened: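 Using DMSO as baseline, bidirectional curve fits were applied to reporter mRNA signals. These came from transiently transfected HepG2 cells exposed for 24 h, with RNA analysed by RT-PCR, FAM primer extension, HpaI digestion and CE.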
# [4] = ATG_M_06_CIS: Attagene CIS-FACTORIAL HepG2 Assay for M06 Transcription Factor (Internal Marker) (AID 2282950); details: HepG2 Attagene CIS-FACTORIAL M06 internal marker reporter; actives raise or lower the signal
# Procedure, shortened: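 HepG2 liver cells, 24 h exposure. Reporter transcripts from transfected cis-element constructs quantified by RT-PCR/capillary electrophoresis fluorescence. Bidirectional curve fit against DMSO.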
# [5] = molecular target: Hypoxia-inducible factor 1-alpha (Homo sapiens) (UniProt Q16665); experiment: ATG_HIF1a_CIS: Attagene CIS-FACTORIAL HepG2 Assay for human Hypoxia Inducible Factor 1 (HIF1A) (AID 2282951); details: HepG2 Attagene cis-factorial HIF1a reporter transcription; actives raise or lower the signal
# Sequence of Hypoxia-inducible factor 1-alpha (Homo sapiens) (Q16665 whole entry, looked up): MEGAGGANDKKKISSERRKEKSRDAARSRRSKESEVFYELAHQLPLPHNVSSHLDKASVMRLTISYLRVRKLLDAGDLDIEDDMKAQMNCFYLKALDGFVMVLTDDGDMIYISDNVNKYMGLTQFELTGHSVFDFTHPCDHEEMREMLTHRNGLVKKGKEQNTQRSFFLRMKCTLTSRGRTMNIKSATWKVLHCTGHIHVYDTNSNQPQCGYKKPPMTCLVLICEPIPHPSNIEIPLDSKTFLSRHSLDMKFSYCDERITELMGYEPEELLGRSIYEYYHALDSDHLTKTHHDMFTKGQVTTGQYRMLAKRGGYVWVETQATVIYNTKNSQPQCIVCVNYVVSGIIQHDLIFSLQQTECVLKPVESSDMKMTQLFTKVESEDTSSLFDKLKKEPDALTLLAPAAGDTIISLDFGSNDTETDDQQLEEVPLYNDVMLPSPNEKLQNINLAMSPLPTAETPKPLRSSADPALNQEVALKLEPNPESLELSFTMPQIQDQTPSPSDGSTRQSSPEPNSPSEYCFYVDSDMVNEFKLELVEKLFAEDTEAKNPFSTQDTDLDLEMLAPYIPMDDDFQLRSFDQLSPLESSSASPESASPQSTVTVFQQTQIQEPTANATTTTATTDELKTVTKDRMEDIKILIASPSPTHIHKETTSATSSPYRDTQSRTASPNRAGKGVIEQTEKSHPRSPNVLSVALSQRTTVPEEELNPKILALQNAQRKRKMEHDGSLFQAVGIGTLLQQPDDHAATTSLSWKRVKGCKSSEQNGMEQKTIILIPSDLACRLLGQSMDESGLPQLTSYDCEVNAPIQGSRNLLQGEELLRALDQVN
# Procedure, shortened: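 HepG2 cells transiently transfected with multiple cis-regulated reporter transcription units measure endogenous transcription factor activity. After 24 h exposure, reporter mRNA is quantified by RT-PCR with 6-FAM labelling, HpaI digestion and capillary electrophoresis. Bidirectional fitting against DMSO.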
# [6] = molecular target: Hepatocyte nuclear factor 6 (Homo sapiens) (UniProt Q9UBC0); experiment: ATG_HNF6_CIS: Attagene CIS-FACTORIAL HepG2 Assay for human Hepatocyte Nuclear Factor 6 (HNF6) (AID 2282952); details: HepG2 Attagene cis-factorial HNF6 reporter transcription; actives raise or lower the signal
# Sequence of Hepatocyte nuclear factor 6 (Homo sapiens) (Q9UBC0 whole entry, looked up, the tested form may be a part): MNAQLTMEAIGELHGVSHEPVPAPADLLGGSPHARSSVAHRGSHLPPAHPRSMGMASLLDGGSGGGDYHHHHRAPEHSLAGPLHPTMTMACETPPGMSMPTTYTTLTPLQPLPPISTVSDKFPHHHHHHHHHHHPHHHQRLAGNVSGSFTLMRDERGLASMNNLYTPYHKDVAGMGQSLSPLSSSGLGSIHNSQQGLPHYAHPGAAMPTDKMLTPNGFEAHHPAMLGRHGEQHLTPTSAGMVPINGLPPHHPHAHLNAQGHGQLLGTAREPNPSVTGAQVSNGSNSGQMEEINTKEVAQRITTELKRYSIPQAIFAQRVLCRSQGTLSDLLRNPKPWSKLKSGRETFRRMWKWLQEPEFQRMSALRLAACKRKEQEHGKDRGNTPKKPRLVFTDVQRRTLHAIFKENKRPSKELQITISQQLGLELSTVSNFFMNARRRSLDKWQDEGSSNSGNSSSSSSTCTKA
# Procedure, shortened: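 First, HepG2 cells were transfected with the multiplexed cis reporter library and dosed with chemical for 24 h. Next, RNA was reverse-transcribed, PCR-amplified and fluorescently labelled. Finally, HpaI-digested fragments were read by capillary electrophoresis.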
# [7] = molecular target: Heat shock factor protein 1 (Homo sapiens) (UniProt Q00613); experiment: ATG_HSE_CIS: Attagene CIS-FACTORIAL HepG2 Assay for human Heat Shock Transcription Factor 1 (HSE) (AID 2282953); details: HepG2 HSE cis-reporter, Attagene RNA transcription; actives raise or lower the signal
# Sequence of Heat shock factor protein 1 (Homo sapiens) (Q00613 whole entry, looked up, the tested form may be a part): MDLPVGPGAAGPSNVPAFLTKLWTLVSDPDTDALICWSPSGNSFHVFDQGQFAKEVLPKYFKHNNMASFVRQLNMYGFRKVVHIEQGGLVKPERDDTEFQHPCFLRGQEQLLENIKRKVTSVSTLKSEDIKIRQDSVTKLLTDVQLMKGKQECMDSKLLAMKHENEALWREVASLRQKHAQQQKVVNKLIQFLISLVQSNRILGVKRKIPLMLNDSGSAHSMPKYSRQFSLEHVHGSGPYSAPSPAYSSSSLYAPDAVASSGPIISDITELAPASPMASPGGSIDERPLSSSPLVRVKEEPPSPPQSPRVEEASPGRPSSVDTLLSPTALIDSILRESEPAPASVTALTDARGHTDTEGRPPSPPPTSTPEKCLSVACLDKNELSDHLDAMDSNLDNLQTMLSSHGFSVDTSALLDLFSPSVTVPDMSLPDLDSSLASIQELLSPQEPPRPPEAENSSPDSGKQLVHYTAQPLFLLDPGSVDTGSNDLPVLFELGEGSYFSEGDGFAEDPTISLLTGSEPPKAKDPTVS
# Procedure, shortened: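 Endogenous transcription factor activity captured via cis-promoter reporter units transfected into HepG2; treatment lasted 24 h. Fluorescence intensity of reporter fragments analysed with bidirectional curve fitting, DMSO baseline.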
# [8] = ATG_MRE_CIS: Attagene CIS-FACTORIAL HepG2 Assay for human Metal Responsive Element (MRE) (AID 2282954); details: HepG2 MRE cis-reporter transcription, Attagene multiplex; actives raise or lower the signal
# Procedure, shortened: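 RT-PCR/capillary electrophoresis readout of reporter mRNA, 24 h post-dosing, in HepG2 cells transfected with multiplexed cis-regulated reporter constructs. Gain or loss of signal fitted bidirectionally against DMSO baseline.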
# [9] = ATG_PBREM_CIS: Attagene CIS-FACTORIAL HepG2 Assay for human Phenobarbital-responsive Enhancer Module (PBREM) (AID 2282955); details: HepG2 PBREM cis-reporter, Attagene multiplexed transcription; actives raise or lower the signal
# Procedure, shortened: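 HepG2 cells transiently transfected with multiple cis-regulated reporter units measure endogenous transcription factor activity; 24 h compound exposure. Reporter mRNA quantified by RT-PCR, fluorescent labelling, HpaI digestion and capillary electrophoresis; bidirectional fit versus DMSO.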
# [10] = molecular target: Paired box protein Pax-6 (Homo sapiens) (UniProt P26367); experiment: ATG_Pax6_CIS: Attagene CIS-FACTORIAL HepG2 Assay for human Paired Box 6 (PAX6) (AID 2282956); details: HepG2 CIS-FACTORIAL PAX6 reporter transcription, RNA readout; actives raise or lower the signal
# Sequence of Paired box protein Pax-6 (Homo sapiens) (P26367 whole entry, looked up): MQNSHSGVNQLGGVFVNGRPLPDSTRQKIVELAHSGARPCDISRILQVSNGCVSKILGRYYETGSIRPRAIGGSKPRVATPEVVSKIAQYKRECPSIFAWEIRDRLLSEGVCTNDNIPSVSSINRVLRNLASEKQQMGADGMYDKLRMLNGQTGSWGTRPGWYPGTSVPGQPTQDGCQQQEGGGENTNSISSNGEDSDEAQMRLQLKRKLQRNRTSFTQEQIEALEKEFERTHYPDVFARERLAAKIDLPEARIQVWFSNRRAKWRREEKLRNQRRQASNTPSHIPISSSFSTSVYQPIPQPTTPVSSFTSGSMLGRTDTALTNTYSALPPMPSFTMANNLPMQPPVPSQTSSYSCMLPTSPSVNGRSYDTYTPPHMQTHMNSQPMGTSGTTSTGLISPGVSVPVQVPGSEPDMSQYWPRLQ
# Procedure, shortened: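 Values derive from bidirectional curve fitting of reporter mRNA signal relative to DMSO. HepG2 cells bearing transfected cis-regulated MRTUs were exposed for 24 h; transcripts were read by RT-PCR and capillary electrophoresis.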
# [11] = ATG_PXRE_CIS: Attagene CIS-FACTORIAL HepG2 Assay for human Pregnane X Receptor Element (PXRE) (AID 2282957); details: HepG2 Attagene CIS-FACTORIAL PXRE reporter, mRNA; actives raise or lower the signal
# Procedure, shortened: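 After a 24 h chemical incubation, total RNA from transfected HepG2 cells was reverse-transcribed and reporter cDNA amplified, FAM-labeled, HpaI-digested and sized by capillary electrophoresis. DMSO served as baseline for bidirectional curve fitting.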
# [12] = ATG_PPRE_CIS: Attagene CIS-FACTORIAL HepG2 Assay for human Peroxisome Proliferator-activated Response Element (PPRE) (AID 2282958); details: HepG2 PPRE cis-element reporter, Attagene transcription factor profiling; actives raise or lower the signal
# Procedure, shortened: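 HepG2 cells are transiently transfected with multiplexed cis-promoter reporter units to report endogenous PPAR activity. After 24 h dosing, reporter mRNA is read by RT-PCR and capillary electrophoresis. Fitting is bidirectional against DMSO.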
# [13] = molecular target: Transcription factor Sp1 (Homo sapiens) (UniProt P08047); experiment: ATG_Sp1_CIS: Attagene CIS-FACTORIAL HepG2 Assay for human Specificity Protein 1 (Sp1) (AID 2282961); details: HepG2 Sp1 cis-reporter transcription, actives raise or lower the signal
# Sequence of Transcription factor Sp1 (Homo sapiens) (P08047 whole entry, looked up): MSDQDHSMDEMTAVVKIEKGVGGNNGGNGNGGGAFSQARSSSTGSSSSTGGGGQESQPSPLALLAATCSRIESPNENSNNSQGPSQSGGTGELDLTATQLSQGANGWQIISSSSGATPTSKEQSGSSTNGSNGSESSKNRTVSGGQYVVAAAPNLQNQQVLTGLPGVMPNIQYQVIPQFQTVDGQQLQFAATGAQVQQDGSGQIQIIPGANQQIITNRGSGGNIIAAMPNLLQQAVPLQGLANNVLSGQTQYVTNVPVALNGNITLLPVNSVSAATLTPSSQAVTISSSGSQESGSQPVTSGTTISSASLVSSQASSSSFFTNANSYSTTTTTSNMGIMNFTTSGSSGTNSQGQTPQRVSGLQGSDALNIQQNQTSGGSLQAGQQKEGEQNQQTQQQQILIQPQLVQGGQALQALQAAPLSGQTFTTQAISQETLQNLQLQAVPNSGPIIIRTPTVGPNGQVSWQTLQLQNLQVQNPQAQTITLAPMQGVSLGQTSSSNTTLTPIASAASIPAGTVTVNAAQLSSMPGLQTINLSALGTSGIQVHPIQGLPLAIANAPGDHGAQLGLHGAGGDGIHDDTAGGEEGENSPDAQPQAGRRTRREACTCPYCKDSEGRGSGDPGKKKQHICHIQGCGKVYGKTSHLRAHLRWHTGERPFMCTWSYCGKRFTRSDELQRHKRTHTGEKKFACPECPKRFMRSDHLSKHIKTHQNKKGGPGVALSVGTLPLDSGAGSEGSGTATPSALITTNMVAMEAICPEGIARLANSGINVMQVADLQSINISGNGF
# Procedure, shortened: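 HepG2 cells transiently transfected with multiplexed cis-regulated reporter constructs, chemical exposure 24 h. Reporter mRNA quantified by RT-PCR with capillary electrophoresis; bidirectional fit relative to DMSO.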
# [14] = ATG_SREBP_CIS: Attagene CIS-FACTORIAL HepG2 Assay for human Sterol Regulatory Element Binding (SREBP) (AID 2282962); details: HepG2 Attagene cis-factorial SREBP reporter, mRNA; actives raise or lower the signal
# Procedure, shortened: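 Values derive from bidirectional curve fitting with DMSO as baseline. The underlying measurement is reporter mRNA from cis-element-regulated units in transiently transfected HepG2, quantified by RT-PCR and capillary electrophoresis after 24 h exposure.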
# [15] = molecular target: Signal transducer and activator of transcription 3 (Homo sapiens) (UniProt P40763); experiment: ATG_STAT3_CIS: Attagene CIS-FACTORIAL HepG2 Assay for human Signal Transducer and Activator of Transcription 3 (STAT3) (AID 2282963); details: HepG2, Attagene cis-factorial STAT3 reporter transcription; actives raise or lower the signal
# Sequence of Signal transducer and activator of transcription 3 (Homo sapiens) (P40763 whole entry, looked up, the tested form may be a part): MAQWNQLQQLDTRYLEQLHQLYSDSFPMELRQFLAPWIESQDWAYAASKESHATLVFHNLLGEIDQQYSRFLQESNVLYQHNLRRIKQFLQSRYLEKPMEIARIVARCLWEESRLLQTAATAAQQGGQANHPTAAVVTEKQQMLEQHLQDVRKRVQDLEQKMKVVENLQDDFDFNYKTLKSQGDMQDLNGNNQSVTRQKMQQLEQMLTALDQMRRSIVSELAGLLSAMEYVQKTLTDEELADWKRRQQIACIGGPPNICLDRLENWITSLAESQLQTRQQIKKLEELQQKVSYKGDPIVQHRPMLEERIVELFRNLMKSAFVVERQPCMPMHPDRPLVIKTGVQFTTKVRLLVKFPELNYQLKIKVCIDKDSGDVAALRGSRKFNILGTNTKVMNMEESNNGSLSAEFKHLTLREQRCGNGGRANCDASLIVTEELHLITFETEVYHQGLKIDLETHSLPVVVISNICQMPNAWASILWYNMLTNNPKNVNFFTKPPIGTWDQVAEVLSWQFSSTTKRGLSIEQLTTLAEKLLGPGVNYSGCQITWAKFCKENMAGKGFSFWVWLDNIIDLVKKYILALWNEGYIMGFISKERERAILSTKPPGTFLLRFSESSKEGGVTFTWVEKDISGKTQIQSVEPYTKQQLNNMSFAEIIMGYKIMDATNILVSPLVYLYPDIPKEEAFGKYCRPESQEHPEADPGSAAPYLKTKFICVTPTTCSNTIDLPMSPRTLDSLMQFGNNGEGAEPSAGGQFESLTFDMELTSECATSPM
# Procedure, shortened: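 Readout: fluorescent reporter mRNA fragments resolved by capillary electrophoresis. Setup: HepG2 transfected with MRTUs reporting endogenous transcription-factor activity, dosed 24 h. Gain or loss of signal fitted bidirectionally against DMSO control.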
# [16] = ATG_TA_CIS: Attagene CIS-FACTORIAL HepG2 Assay for human TA Basal Promoter (AID 2282964); details: HepG2 Attagene CIS-factorial TA basal promoter reporter; actives raise or lower the signal
# Procedure, shortened: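 Fluorescence from labelled RT-PCR reporter fragments, separated by capillary electrophoresis, gives the signal. Cells: HepG2 transiently carrying multiple reporter units, 24 h chemical dosing. Gain or loss relative to DMSO.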
# [17] = ATG_TCF_b_cat_CIS: Attagene CIS-FACTORIAL HepG2 Assay for human T-Cell-Factor with beta-catenin (TCF/b-cat) (AID 2282965); details: HepG2 TCF/beta-catenin cis-reporter transcription, actives raise or lower the signal
# Procedure, shortened: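 HepG2 cells transiently transfected with cis-promoter-driven multiplexed reporter units; reporter mRNA measured 24 h after dosing by RT-PCR, FAM labelling, HpaI digestion and capillary electrophoresis. Bidirectional fitting relative to DMSO baseline.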
# [18] = ATG_TAL_CIS: Attagene CIS-FACTORIAL HepG2 Assay for human TAL Basal Promoter (AID 2282966); details: HepG2 Attagene cis-factorial TAL promoter reporter; actives raise or lower the signal;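 further: background control endpoint measuring basal TAL promoter reporter mRNA not a specific factor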
# Procedure, shortened: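 Basal-promoter background-control endpoint from a multiplexed HepG2 reporter panel. Cells were exposed 24 h, then reporter mRNA was read by RT-PCR/CE fluorescence and fitted in both directions relative to DMSO.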
# [19] = ATG_RORE_CIS: Attagene CIS-FACTORIAL HepG2 Assay for human RAR-related Orphan Receptor Element (RORE) (AID 2282959); details: HepG2 Attagene cis-factorial RORE reporter, mRNA; actives raise or lower the signal
# Procedure, shortened: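 HepG2 cells carrying transiently transfected cis-regulated reporter units; RORE-driven reporter mRNA quantified 24 h post-dosing by RT-PCR, 6-FAM primer extension, HpaI digestion and capillary electrophoresis. Bidirectional fit versus DMSO.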
# [20] = ATG_Sox_CIS: Attagene CIS-FACTORIAL HepG2 Assay for human SRY-box transcription factor (SOX) (AID 2282960); details: HepG2 Attagene cis-factorial SOX reporter, mRNA; actives raise or lower the signal
# Procedure, shortened: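 HepG2 cells transiently transfected with multiple cis-regulated reporter units, then dosed for 24 h. Reporter mRNA quantified by RT-PCR, fluorescent labelling, HpaI digestion and capillary electrophoresis; bidirectional fit versus DMSO.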
structure (smiles),measurement,setting,value
CCOC(=O)c1ccc(C2CCC(NC[C@H](O)COc3ccc(O)c(NS(C)(=O)=O)c3)CC2)cc1 (some centres undefined),AC50,[1],53.8 µM (active)
same,AC50,[2],51.5 µM (active)
same,outcome,[3],inactive
same,outcome,[4],inactive
same,AC50,[5],7.81 µM (active)
same,outcome,[6],inactive
same,AC50,[7],61.8 µM (active)
same,AC50,[8],55 µM (active)
same,AC50,[9],53.4 µM (active)
same,AC50,[10],46.5 µM (active)
same,outcome,[11],inactive
same,AC50,[12],57.5 µM (active)
same,outcome,[13],inactive
same,outcome,[14],inactive
same,outcome,[15],inactive
same,outcome,[16],inactive
same,AC50,[17],48.3 µM (active)
same,outcome,[18],inactive
CCOc1cccc(-n2cc(C(=O)N3CCN(c4cc(C(=O)O)c5ccccc5c4)CC3)nc2-c2ccc(C)cc2)c1,outcome,[1],inactive
same,AC50,[2],22.8 µM (active)
same,outcome,[3],inactive
same,outcome,[4],inactive
same,AC50,[5],6.55 µM (active)
same,AC50,[7],61.4 µM (active)
same,AC50,[8],32.3 µM (active)
same,outcome,[9],inactive
same,AC50,[10],33 µM (active)
same,AC50,[11],41.4 µM (active)
same,AC50,[12],28.3 µM (active)
same,AC50,[19],26.1 µM (active)
same,outcome,[20],inactive
same,outcome,[13],inactive
same,AC50,[14],3.92 µM (active)
same,outcome,[15],inactive
same,outcome,[16],inactive
same,AC50,[17],22.3 µM (active)
same,outcome,[18],inactive
CC/C(=C\C(=N/O)C(N)=O)C(C)[N+](=O)[O-] (centres undefined),outcome,[1],inactive
same,outcome,[2],inactive
same,outcome,[3],inactive
same,outcome,[4],inactive
same,outcome,[5],inactive
same,outcome,[6],inactive
same,outcome,[7],inactive
same,outcome,[8],inactive
same,outcome,[9],inactive
same,outcome,[10],inactive
same,outcome,[11],inactive
same,outcome,[12],inactive
same,outcome,[19],inactive
same,outcome,[20],inactive
same,outcome,[13],inactive
same,outcome,[14],inactive
same,outcome,[15],inactive
same,outcome,[16],inactive
same,AC50,[17],100 µM (active)
same,outcome,[18],inactive
CCCC(=O)OCC,outcome,[1],inactive
same,outcome,[2],inactive
same,outcome,[3],inactive
same,outcome,[4],inactive
same,outcome,[6],inactive
same,outcome,[7],inactive
same,outcome,[8],inactive
same,outcome,[9],inactive
same,outcome,[10],inactive
same,outcome,[11],inactive
same,outcome,[12],inactive
same,outcome,[19],inactive
same,outcome,[20],inactive
same,outcome,[13],inactive
same,outcome,[14],inactive
same,outcome,[15],inactive
same,outcome,[16],inactive
same,outcome,[17],inactive
same,outcome,[18],inactive
CNCc1ccc(NC(=O)c2c[nH]c3c2C(=O)CCC3)cc1,outcome,[1],inactive
same,AC50,[2],71.1 µM (active)
same,outcome,[3],inactive
same,outcome,[4],inactive
same,outcome,[5],inactive
same,outcome,[6],inactive
same,outcome,[7],inactive
same,outcome,[8],inactive
same,outcome,[9],inactive
same,outcome,[10],inactive
same,outcome,[11],inactive
same,outcome,[12],inactive
same,outcome,[19],inactive
same,outcome,[13],inactive
same,outcome,[14],inactive
same,outcome,[15],inactive
same,outcome,[16],inactive
same,AC50,[17],24.1 µM (active)
same,outcome,[18],inactive
Clc1nc(Cl)c(Cl)c(Cl)c1Cl,outcome,[1],inactive
same,outcome,[2],inactive
same,outcome,[3],inactive
same,outcome,[4],inactive
same,outcome,[6],inactive
same,outcome,[7],inactive
same,outcome,[8],inactive
same,outcome,[9],inactive
same,outcome,[10],inactive
same,outcome,[11],inactive
same,outcome,[12],inactive
same,outcome,[19],inactive
same,outcome,[20],inactive
same,outcome,[13],inactive
same,outcome,[14],inactive
same,outcome,[15],inactive
same,outcome,[16],inactive
same,outcome,[17],inactive
same,outcome,[18],inactive
